These results are taken from PubChem BioAssay (NCATS).

Inconclusive results are not listed. Active and inactive are the calls of the source. Unless noted, calls follow the shape of the dose curve; as a rule, active = well fitted curve in the direction sought with a large enough effect; inconclusive = small, poorly fitted or top-dose-only effect, or another doubt; inactive = no such curve, though single readings can be large; an effect the other way counts as inactive or inconclusive.

Experiment [1] has as its target Lysosomal acid glucosylceramidase (Homo sapiens) (UniProt P04062). Put plainly: Glucocerebrosidase-p2 (AID 348; in the data active = potency below about 10 µM; also: potency is read from the fitted curve at half-maximal effect). Particulars: purified GBA, blue fluorogenic substrate, 40 min. The essentials:
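Normal human glucocerebrosidase (0.2 nM) with blue fluorogenic substrate (80 uM final) in citrate/phosphate pH 5.9 with 10mM sodium taurocholate, 0.01% tween-20; 40 min RT, NaOH/glycine stop; fluorescence Ex 365/Em 440; AC50 from a titration from 0.6 nM upwards.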

Experiment [2] can be described thus: AP1 Signaling Pathway (AID 357; active = well fitted curve in either direction with a large enough effect, not every such curve was filed as active;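 also: ME-180 reporter cells stimulated with EGF at its EC50 level; % is scaled to controls: 0 for no effect and ±100 for the full control effect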). The settings on record: ME-180 AP-1-bla reporter, EGF-induced, beta-lactamase ratio, 5 h; at 7.69 µM (top of the series) unless noted. Summed up: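 Titration-series screen for positive or negative modulators of EC50 EGF-induced signaling in ME-180 cells carrying an AP-1-driven beta-lactamase reporter. After 5 hours at 37 degrees Celsius, CCF4 460nm/530nm emission ratio gave %Activity; AC50 values derived.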

The target in experiment [3] is Cytochrome P450 1A2 (Homo sapiens) (UniProt P05177). Put plainly: p450-cyp1a2 (AID 410; calls by dose curve; also: potency is read from the fitted curve at half-maximal effect). Particulars: recombinant CYP1A2, luciferin-ME demethylation, luminescence; series mostly up to 57 µM. The essentials:
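20nM CYP1A2, 100uM Luciferin-ME (=Km), 100mM KPO4; cpd 10 min RT; +NADPH regen, 60 min RT; stop/detect 20 min; luminescence. Normalized to furafylline 57 uM = full inhibition.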

Experiment [4] in a line: NFAT Signaling Pathway (AID 444; active = well fitted curve in either direction with a large enough effect, not every such curve was filed as active;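 also: carbachol stimulus at about its EC50 of 1 µM final; % is scaled to controls: 0 for no effect and ±100 for the full control effect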). The settings on record: Jurkat NFAT-bla M1, carbachol, beta-lactamase ratio, 5 h; at 7.69 µM (top of the series) unless noted. Summed up: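 Jurkat cells with NFAT-driven β-lactamase reporter and co-expressed M1 receptor, stimulated with carbachol (final 1 uM, ~EC50), compound titration, 5 h at 37 °C. CCF4 loaded 1 h at RT; 460/530 nm ratio gave %activity and AC50.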

The nature of experiment [5]: Stat Signaling Pathway (AID 446; active = well fitted curve in either direction with a large enough effect, not every such curve was filed as active;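 also: ME-180 cervical cancer cells given 40 pM IL-6 alongside compound; SIE-controlled beta-lactamase reporter measured as 460/530 nm FRET emission ratio; % is scaled to controls: 0 for no effect and ±100 for the full control effect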). The settings on record: ME-180 (cervical carcinoma) SIE beta-lactamase reporter, IL-6 stimulated, 5 h; at 7.69 µM (top of the series) unless noted. Summed up:
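Overnight-plated ME-180 cells bearing a STAT Inducible Element beta-lactamase reporter; 5 h co-exposure to compound and 40 pM IL-6; values normalized to 300 pM IL-6 and 125 nM JAK inhibitor controls.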

For experiment [6], the target named is Glucocorticoid receptor (Homo sapiens) (UniProt P04150). The experiment can be described thus: GR-GFP Redistribution (AID 450;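 active = compounds whose dose series gives a full or clear partial fitted curve of increased nuclear translocation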; also: potency is read from the fitted curve at half-maximal effect). Particulars: U2OS GR-GFP nuclear translocation, laser cytometry, 2 h.
For experiment [7] the target is unchanged. Put plainly: GR-EFC Redistribution (AID 451; calls by dose curve; also: potency is read from the fitted curve at half-maximal effect). Particulars: CHO-K1 GR-EFC translocation, beta-gal luminescence, 2 h. The essentials: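 CHO-K1 cells expressing nuclear EA and GR-ED fragments of b-gal; compounds titrated up to 46 uM final, 2 h at 37 C. GR nuclear translocation read as complemented b-gal luminescence after 1 h RT detection.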
Experiment [8] has as its target Mitogen-activated protein kinase 10 (Mus musculus) (UniProt Q61831). The experiment can be described thus: JNK3 AlphaScreen Assay (AID 530; active = well fitted curve in either direction with a large enough effect, not every such curve was filed as active;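 also: kinase came from lysate of stimulated human HepG2 cells; signal reports phosphorylation of biotinylated GST-cJun 1-79 at Ser73 with 10 µM ATP; % is scaled to controls: 0 for no effect and ±100 for the full control effect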). Particulars: JNK3 lysate, c-Jun phosphorylation; series mostly up to 57.1 µM. Summed up: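 HepG2 lysate (IL-1b/TNFa pre-activated) + biotin-GST-cJun 1-79 + anti-pSer73 cJun; cpd titration, 15 min RT; ATP 10 uM start; Tris pH 7.6, MgCl2, DTT, vanadate; beads in EDTA buffer; AlphaScreen.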
A general note: In Alpha technology, singlet oxygen from a donor bead excites a nearby acceptor bead.

Experiment [9] has as its target 3',5'-cyclic-AMP phosphodiesterase 4B (Homo sapiens) (UniProt Q07343). The experiment can be described thus: qHTS Assay for Inhibitors of PDE-IV (AID 607; active = well fitted activation curve with a large enough effect in the main read-out, with a control signal flat, not every such curve was filed as active; also: % of control where 0% means no effect). The settings on record: HEK293 ACTOne CNG channel cells, membrane potential fluorescence; series mostly up to 22.9 µM. The essentials: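 Live HEK293 cells with a modified cyclic nucleotide-gated (CNG) channel report intracellular cAMP via membrane-potential dye fluorescence (ex 535/em 590 nm). Endogenous PDE-IV was targeted. Compounds were tested at up to 22.9 uM final; RO 20-1724 100 uM served as control.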

For experiment [10], the target named is Cytochrome P450 3A4 (Homo sapiens) (UniProt P08684). Put plainly: qHTS Assay for Inhibitors and Substrates of Cytochrome P450 3A4 (AID 884). Also: potency is read from the fitted curve at half-maximal effect; nearly all actives have a fitted effect of over 50% in size. Particulars: recombinant CYP3A4, Luciferin-PPXE luminescence; series mostly up to 57.1 µM. The essentials:
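Luminescent readout of luciferin produced by CYP3A4 (20 nM) dealkylation of Luciferin-PPXE, 25 uM (its KM). NADPH-driven reaction ran 60 min at RT after 10 min compound preincubation; data scaled to 57 uM ketoconazole as 100% inhibition.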
For orientation: Quantitative high-throughput screening tests each substance at several concentrations.

Experiment [11] is described as follows: qHTS Assay for Lipid Storage Modulators (AID 1519; calls by dose curve). The settings on record: Drosophila S3 cells, BODIPY lipid droplet/cell ratio, laser cytometry, cells loaded with oleic acid; for activity change, negative = inhibition: at 57.5 µM (top of the series). The essentials: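 Cells seeded at 5,000 per well were treated with compounds over a concentration series and loaded with oleic acid (400 uM, as added). Lipid droplet fluorescence (488 nm excitation, 500-530 nm channel) was read by laser-scanning cytometry and normalized to 20 uM Triacsin C.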

Experiment [12] concerns the target Dual specificity protein kinase CLK4 (Homo sapiens) (UniProt Q9HAZ1). Put plainly: qHTS Assay for Inhibitors of CDC-like Kinase 4 (Kinase-Glo Assay) (AID 1770). Also: nearly all actives have a fitted effect of over 65% in size. Also: potency is read from the fitted curve at half-maximal effect. Particulars: recombinant Clk4, Kinase-Glo ATP depletion luminescence; series mostly up to 66.7 µM. Summed up: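 Clk4 25 nM, RS peptide 100 uM, ATP 1 uM, pH 7.5 Tris, 10 mM MgCl2, 2.5 mM DTT; 4.5 h RT; ATP depletion read by Kinase-Glo luminescence.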

Experiment [13] has the same target. Put plainly: qHTS Assay for Inhibitors of CDC-like Kinase 4 (ADP-Glo Assay) (AID 1771). Also: nearly all actives have a fitted effect of over 70% in size. Also: potency is read from the fitted curve at half-maximal effect. The settings on record: recombinant CLK4, ADP-Glo luminescence; series mostly up to 80 µM. Summed up: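 25 nM Clk4, 100 uM RS peptide, 1 uM ATP (final); 2 mM MgCl2, 0.5 mM EGTA, 2.5 mM DTT, 0.01% Triton X-100; 1 hr RT. ADP-Glo readout: ATP depletion 45 min, conversion/luciferase 30 min, luminescence.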

The target is the same in experiment [14]. The experiment can be described thus: qHTS Assay for Inhibitors of CDC-like Kinase 4 (ADP-FP Assay) (AID 1795). Also: nearly all actives have a fitted effect of over 60% in size. Also: potency is read from the fitted curve at half-maximal effect. The settings on record: Transcreener ADP fluorescence polarization; series mostly up to 50 µM. Summed up: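 Kinase activity was followed as ADP output, converted from fluorescence polarization with a calibration curve. Reactions ran one hour at low ATP (1 uM) with RS peptide substrate.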

The target of experiment [15] is Ubiquitin carboxyl-terminal hydrolase 1 (Homo sapiens) (UniProt O94782). The experiment can be described thus: Inhibitors of USP1/UAF1: Pilot qHTS (AID 504865).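 Also: rhodamine fluorescence freed from ubiquitin-rhodamine substrate followed over time; top concentration of the series differs between compounds; % is scaled to controls: 0 for no effect and ±100 for the full control effect; nearly all actives have a fitted effect of over 35% in size.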 Particulars: purified USP1/UAF1, Ub-rhodamine cleavage fluorescence; series mostly up to 54.9 µM. The essentials:
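Enzyme-free wells gave the negative control, while test wells held 1nM USP1/UAF1 preincubated with compound for 15 min at room temperature. Ub-Rho at 150nM final started the reaction, and fluorescence at 480/540 nm was recorded kinetically.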

The nature of experiment [16]: Primary qHTS for small molecule stabilizers of the endoplasmic reticulum resident proteome: Secreted ER Calcium Modulated Protein (SERCaMP) assay (AID 1508630). Also: % is scaled to controls: 0 for no effect and ±100 for the full control effect. The settings on record: SH-SY5Y GLuc-SERCaMP (Gaussia luciferase released on ER calcium loss) secretion, thapsigargin, luminescence; series mostly up to 38.4 µM. Summed up: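 The SH-SY5Y reporter protocol was run at 3 concentrations up to 38.3 uM (primary) or 11 concentrations (follow-up): 16 h compound, 100 nM thapsigargin for 4 h, then extracellular luciferase luminescence.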

The target in experiment [17] is Cytochrome P450 2C9 (Homo sapiens) (UniProt P11712). The experiment can be described thus: qHTS Assay for Inhibitors and Substrates of Cytochrome P450 2C9 (AID 883). Also: potency is read from the fitted curve at half-maximal effect; nearly all actives have a fitted effect of over 60% in size. Particulars: recombinant CYP2C9, luciferin-H luminescence, 60 min; series mostly up to 57.1 µM. The essentials: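 10nM CYP2C9 + 100uM Luciferin-H (=KM), 25mM KPO4; cpd 10 min 37C; NADPH regen, 60 min 37C; stop/detect with P450 Glo-Buffer 20 min; luminescence. Norm. to 57uM sulphaphenazole as full inhibition.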

In experiment [18] the target is Cytochrome P450 3A4 (Homo sapiens) (UniProt P08684). The experiment can be described thus: qHTS Assay for Activators of Cytochrome P450 3A4 (AID 885). Also: nearly all actives have a fitted effect of over 65% in size. The settings on record: recombinant CYP3A4, Luciferin-PPXE luminescence, 60 min; series mostly up to 57.1 µM. The essentials: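 Using 20nM recombinant human CYP3A4 in potassium phosphate (200mM), substrate Luciferin-PPXE at 25uM, luminescent luciferin detection followed a 60-min RT NADPH reaction; data scaled to 57 uM ketoconazole.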

[19] abbreviates: measured here: cell count channel max response.
[20] abbreviates: measured here: lipid channel max response.

Sequence of Lysosomal acid glucosylceramidase (Homo sapiens) (P04062 whole entry, looked up): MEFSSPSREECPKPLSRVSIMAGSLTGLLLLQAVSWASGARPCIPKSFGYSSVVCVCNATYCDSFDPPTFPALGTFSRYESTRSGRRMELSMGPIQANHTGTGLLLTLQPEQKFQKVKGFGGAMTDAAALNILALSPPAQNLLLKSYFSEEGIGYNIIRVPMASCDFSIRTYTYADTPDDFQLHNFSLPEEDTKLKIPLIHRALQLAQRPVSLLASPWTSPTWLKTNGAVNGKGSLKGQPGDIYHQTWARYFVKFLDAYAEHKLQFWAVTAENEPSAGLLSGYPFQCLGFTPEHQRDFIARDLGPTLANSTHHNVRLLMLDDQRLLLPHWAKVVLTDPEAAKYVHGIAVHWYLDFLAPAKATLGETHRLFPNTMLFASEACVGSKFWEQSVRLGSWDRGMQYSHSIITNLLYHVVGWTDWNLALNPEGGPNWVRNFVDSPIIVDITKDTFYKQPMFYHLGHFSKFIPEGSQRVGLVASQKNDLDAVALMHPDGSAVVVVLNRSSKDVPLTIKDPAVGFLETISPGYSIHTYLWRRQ
Sequence of Dual specificity protein kinase CLK4 (Homo sapiens) (Q9HAZ1 whole entry, looked up): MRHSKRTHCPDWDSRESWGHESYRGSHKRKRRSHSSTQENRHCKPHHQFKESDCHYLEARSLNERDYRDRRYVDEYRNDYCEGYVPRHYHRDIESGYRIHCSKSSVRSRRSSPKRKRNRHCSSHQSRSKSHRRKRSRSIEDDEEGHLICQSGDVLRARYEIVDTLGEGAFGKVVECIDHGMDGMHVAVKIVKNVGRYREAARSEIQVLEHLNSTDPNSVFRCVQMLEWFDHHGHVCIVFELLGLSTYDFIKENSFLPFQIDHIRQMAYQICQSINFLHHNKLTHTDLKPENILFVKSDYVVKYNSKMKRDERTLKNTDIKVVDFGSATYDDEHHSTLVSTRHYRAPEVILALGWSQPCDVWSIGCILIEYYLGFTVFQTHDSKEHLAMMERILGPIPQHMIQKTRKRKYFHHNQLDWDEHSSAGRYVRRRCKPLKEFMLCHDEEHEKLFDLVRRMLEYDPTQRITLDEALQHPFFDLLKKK
Sequence of Ubiquitin carboxyl-terminal hydrolase 1 (Homo sapiens) (O94782 whole entry, looked up): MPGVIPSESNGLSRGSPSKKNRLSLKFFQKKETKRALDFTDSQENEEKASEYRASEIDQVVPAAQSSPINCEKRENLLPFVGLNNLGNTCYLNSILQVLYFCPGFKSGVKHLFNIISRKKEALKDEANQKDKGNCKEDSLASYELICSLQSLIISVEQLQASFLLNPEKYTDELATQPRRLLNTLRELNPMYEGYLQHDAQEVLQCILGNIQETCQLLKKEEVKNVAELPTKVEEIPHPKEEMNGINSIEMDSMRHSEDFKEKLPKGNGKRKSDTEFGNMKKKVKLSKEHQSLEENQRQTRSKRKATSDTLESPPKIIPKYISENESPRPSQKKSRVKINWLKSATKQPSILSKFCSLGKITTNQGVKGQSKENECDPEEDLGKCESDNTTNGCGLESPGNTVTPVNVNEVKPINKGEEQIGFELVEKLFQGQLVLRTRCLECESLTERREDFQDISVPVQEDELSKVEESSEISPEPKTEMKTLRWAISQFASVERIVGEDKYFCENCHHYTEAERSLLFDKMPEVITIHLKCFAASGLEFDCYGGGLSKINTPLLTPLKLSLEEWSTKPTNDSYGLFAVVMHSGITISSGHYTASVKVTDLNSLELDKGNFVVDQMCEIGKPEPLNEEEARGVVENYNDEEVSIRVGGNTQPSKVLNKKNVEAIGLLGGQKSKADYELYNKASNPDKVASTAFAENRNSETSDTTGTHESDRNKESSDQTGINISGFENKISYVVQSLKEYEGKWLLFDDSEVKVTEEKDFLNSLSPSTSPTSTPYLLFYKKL
Sequence of Cytochrome P450 1A2 (Homo sapiens) (P05177 whole entry, looked up): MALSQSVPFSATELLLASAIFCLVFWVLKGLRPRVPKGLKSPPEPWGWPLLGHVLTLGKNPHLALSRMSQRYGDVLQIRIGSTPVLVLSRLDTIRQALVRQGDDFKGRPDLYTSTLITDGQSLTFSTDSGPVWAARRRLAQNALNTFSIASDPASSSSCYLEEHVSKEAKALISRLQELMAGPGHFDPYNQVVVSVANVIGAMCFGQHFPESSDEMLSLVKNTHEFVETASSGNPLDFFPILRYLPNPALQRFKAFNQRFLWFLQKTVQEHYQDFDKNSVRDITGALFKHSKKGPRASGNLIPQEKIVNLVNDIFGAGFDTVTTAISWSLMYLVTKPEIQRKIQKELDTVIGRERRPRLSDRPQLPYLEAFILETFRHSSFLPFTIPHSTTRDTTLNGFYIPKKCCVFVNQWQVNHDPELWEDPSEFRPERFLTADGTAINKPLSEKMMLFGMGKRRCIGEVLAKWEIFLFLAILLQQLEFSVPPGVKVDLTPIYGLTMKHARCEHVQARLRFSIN
Sequence of Glucocorticoid receptor (Homo sapiens) (P04150 whole entry, looked up, the tested form may be a part): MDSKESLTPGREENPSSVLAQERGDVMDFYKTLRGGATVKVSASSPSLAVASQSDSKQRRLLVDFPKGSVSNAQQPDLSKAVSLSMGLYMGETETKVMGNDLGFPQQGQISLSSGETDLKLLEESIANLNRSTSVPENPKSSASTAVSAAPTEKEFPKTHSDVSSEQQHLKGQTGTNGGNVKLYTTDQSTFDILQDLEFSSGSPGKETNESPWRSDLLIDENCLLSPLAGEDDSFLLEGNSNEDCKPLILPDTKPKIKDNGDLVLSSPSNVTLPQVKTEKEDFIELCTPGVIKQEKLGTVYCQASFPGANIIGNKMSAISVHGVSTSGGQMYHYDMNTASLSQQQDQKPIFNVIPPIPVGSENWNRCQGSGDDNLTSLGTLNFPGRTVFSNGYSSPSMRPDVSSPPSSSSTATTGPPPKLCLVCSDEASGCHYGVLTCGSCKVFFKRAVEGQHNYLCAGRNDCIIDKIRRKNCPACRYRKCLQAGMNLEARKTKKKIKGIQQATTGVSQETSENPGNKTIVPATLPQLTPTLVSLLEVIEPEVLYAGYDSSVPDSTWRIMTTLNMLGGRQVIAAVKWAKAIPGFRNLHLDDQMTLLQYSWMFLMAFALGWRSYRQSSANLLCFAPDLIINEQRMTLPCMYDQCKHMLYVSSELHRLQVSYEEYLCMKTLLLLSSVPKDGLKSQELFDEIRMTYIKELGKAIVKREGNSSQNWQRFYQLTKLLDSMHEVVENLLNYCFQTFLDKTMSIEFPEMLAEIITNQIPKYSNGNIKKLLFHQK
Sequence of Cytochrome P450 3A4 (Homo sapiens) (P08684 whole entry, looked up): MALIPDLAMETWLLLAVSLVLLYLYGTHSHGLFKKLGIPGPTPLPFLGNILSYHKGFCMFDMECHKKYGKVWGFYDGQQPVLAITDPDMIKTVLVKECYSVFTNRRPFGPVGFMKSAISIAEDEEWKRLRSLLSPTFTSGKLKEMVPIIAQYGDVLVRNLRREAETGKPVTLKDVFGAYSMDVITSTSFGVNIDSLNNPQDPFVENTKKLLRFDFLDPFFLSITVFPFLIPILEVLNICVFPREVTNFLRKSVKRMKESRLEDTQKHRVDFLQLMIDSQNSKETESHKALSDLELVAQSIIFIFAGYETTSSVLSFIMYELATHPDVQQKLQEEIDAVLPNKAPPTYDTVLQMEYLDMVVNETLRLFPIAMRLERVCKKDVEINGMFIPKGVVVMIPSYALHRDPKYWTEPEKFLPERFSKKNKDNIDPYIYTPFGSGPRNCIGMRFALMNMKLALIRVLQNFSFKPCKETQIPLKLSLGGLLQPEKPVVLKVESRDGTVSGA
Sequence of Cytochrome P450 2C9 (Homo sapiens) (P11712 whole entry, looked up): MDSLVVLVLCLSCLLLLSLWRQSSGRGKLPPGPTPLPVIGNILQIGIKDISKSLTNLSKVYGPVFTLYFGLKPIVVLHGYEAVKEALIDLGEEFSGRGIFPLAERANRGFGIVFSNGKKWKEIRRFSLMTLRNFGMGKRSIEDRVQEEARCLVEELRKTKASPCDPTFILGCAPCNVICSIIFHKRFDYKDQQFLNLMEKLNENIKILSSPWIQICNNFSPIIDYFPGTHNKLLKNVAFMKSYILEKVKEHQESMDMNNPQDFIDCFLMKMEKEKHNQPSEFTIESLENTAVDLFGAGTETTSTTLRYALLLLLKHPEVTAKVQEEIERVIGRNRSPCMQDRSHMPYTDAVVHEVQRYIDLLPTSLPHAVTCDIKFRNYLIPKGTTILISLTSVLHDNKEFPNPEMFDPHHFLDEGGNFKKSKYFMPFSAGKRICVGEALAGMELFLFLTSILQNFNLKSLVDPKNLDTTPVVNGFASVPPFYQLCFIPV
Sequence of 3',5'-cyclic-AMP phosphodiesterase 4B (Homo sapiens) (Q07343 whole entry, looked up): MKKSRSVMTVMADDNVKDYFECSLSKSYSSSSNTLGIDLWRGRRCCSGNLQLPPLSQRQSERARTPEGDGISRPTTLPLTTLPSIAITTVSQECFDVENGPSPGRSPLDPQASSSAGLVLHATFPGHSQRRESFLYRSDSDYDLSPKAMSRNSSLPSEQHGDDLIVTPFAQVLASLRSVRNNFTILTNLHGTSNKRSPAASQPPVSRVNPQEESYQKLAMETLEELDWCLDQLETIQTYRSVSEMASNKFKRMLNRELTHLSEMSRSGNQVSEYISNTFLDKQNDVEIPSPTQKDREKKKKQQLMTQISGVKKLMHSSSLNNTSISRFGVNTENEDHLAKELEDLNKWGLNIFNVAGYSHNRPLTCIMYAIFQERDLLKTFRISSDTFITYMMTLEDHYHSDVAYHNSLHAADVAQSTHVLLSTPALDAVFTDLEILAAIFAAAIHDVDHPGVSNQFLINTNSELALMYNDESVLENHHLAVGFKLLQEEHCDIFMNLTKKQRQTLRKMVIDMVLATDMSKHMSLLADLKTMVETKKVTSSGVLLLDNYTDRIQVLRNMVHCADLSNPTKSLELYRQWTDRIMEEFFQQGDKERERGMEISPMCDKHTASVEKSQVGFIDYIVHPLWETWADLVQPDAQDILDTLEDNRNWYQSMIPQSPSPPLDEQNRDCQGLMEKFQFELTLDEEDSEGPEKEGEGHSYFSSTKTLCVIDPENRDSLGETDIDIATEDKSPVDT

`FC(F)(F)c1ccccc1-c1nc(NCCN2CCOCC2)c2ccccc2n1`: the Potency is > 11.4 µM (inactive) in experiment [1]; 12.6 µM (active) in [3]; > 46 µM (inactive) in experiment [6]; > 46 µM (inactive) in [7]; 7.94 µM (active) in experiment [10]. Besides, the activity change, negative = inhibition in experiment [2] is -6.06% (inactive); in [4], 6.4% (inactive); in experiment [11], 4.77% (inactive). For the same molecule, the activity, negative = inhibition in experiment [5] is 3.19% (inactive). In [8], the molecule was called inactive. Further, the Potency entry in [9], in experiment [12], in experiment [13], in experiment [14], in experiment [15] and in [16] was “inactive” in each case. Further, the figures for the max response in experiment [11] (setting [19]) and in experiment [11] (setting [20]) were 18.8% and 21.5%, respectively.

On to `N#Cc1cccc(-c2nc3cnc(Oc4cccc(Cl)c4)nc3n(C3CC3)c2=O)c1`, for which the Potency in [1] is > 11.4 µM (inactive); in experiment [3], 2.51 µM (active); in experiment [6], > 9.22 µM (inactive); in experiment [7] it was > 46 µM (inactive); in [17], 3.16 µM (active). Moreover, the activity change, negative = inhibition in experiment [2] is -1.53% (inactive); in experiment [4], 12.5% (inactive); in [11], -3.65% (inactive). In addition, in [5], the activity, negative = inhibition is -10.1% (inactive). Moreover, the outcome in experiment [8] was inactive. Moreover, the max response in experiment [11] (setting [19]) is 11%; in [11] (setting [20]), 8.29%. For the same molecule, the Potency entry in experiment [12], in experiment [13], in experiment [14], in [15] and in [16] was “inactive” each time.

As for `O=c1cnc2cnc(N3CCOCC3)nc2n1CCc1ccccc1`, the Potency in [1] is > 11.4 µM (inactive); in experiment [3] it was 3.16 µM (active); in experiment [6], > 9.22 µM (inactive); in experiment [12] it was 7.08 µM (active); in experiment [13], 7.94 µM (active); in experiment [14], 8.91 µM (active). For the same molecule, the activity change, negative = inhibition in experiment [2] was -4.12% (inactive); in [4] it was -13.2% (inactive); in [11], 3.67% (inactive). Moreover, the activity, negative = inhibition in experiment [5] is -10.2% (inactive). In addition, in [8], the call was inactive. Besides, the Potency result in [18], in [15] and in [16] was “inactive” each time. Moreover, the figures for the max response in experiment [11] (setting [19]) and in [11] (setting [20]) were 1.44% and 3.8%, respectively.
